For 20 molecules, growth inhibition results are on record in PubChem BioAssay (NCI).

About 79,000 compounds went through this panel and 15% of them were active in at least one assay; those are over-represented in the sample as a whole. Unmarked numbers belong to inactive results. Calls of active or inactive are those of the source. No stated cut-off is given here; in the data, active means growth inhibition above about 70%; inactive means the rest. Where a SMILES comes first, the peptide text is derived from it. The star is where a group is joined. Cbz = O=C(OCc1ccccc1)*

The nature of test [1]: NCI Yeast Anticancer Drug Screen. Data for the rad50 strain (AID 155).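 Further: 0% = growth of vehicle-only cultures of the same strain.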 The conditions noted are these: S. cerevisiae rad50 strain growth inhibition; at 50.0 µM; active compounds read high. Summed up:
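DNA repair mutant yeast, compound exposure, growth read-out; inhibition is taken relative to vehicle.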

Test [2] can be described thus: NCI Yeast Anticancer Drug Screen. Data for the mec2-1 strain (AID 157). The conditions noted are these: S. cerevisiae mec2-1 strain, at 50.0 µM, active compounds read high. The method, boiled down: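 Readout is yeast growth inhibition, normalised to vehicle-treated controls, in the mec2-1 strain exposed to compound.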
Test [3] is described as follows: NCI Yeast Anticancer Drug Screen. Data for the sgs1 mgt1 strain (AID 161).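 Further: 0% = growth of cultures given vehicle only.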 The conditions noted are these: S. cerevisiae sgs1 mgt1 strain, at 50.0 µM, active compounds read high. Summed up: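 Percent growth inhibition was derived by comparing compound-exposed mutant yeast with vehicle-exposed cultures. The strain carries alterations in DNA damage repair.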
A short description of test [4]: NCI Yeast Anticancer Drug Screen. Data for the cln2 rad14 strain (AID 165).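 Further: 0% = growth equal to vehicle treated cultures.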 The conditions noted are these: S. cerevisiae cln2 rad14 strain, at 50.0 µM, active compounds read high. Summed up:
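Relative to vehicle controls, growth inhibition of compound-treated cln2 rad14 yeast was recorded.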

Test [5] is described as follows: NCI Yeast Anticancer Drug Screen. Data for the bub3 strain (AID 167). The conditions noted are these: S. cerevisiae bub3 mutant strain, at 50.0 µM, active compounds read high. Summed up:
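In this screen, a yeast mutant lacking normal mitotic checkpoint function is challenged with compound. Relative growth versus vehicle gives the inhibition value.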

Test [6] can be described thus: NCI Yeast Anticancer Drug Screen. Data for the mlh1 rad18 strain (AID 175). The settings on record: S. cerevisiae mlh1 rad18 strain growth inhibition; at 50.0 µM; active compounds read high. Summed up:
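Test agents were incubated with a yeast strain of defined genotype (DNA damage repair defect). Inhibition of growth was derived by comparison with vehicle-exposed cultures.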

Regarding `CCC1CCCC1=O` (stereo not given), the growth inhibition is -8.75% in test [1]; -10.1% in test [2]; -9.9% in test [3]; 8.6% in test [4]; 10.4% in test [5]; -8.55% in test [6].
As for `COc1ccc(-n2c(CCCC(=O)O)nc3c2C(=O)c2ccccc2C3=O)cc1`, the growth inhibition in test [1] was 20.4%; in test [2], 23.8%; in test [3], 25.5%; in test [4], 17.1%; in test [5], 25.1%; in test [6], 33.5%.
With `CC(=O)OCC(COC(C)=O)C(C)=O`, the growth inhibition in test [1] is -7.35%; in test [2], -5.75%; in test [3] it was -8.5%; in test [4], 21.6%; in test [5], 4.65%; in test [6] it was -22.6%.
On to `C(#CCN1CCOCC1)CCCN1CCOCC1`, for which the growth inhibition in test [1] is 1.2%; in test [2], -38.7%; in test [3], -2.45%; in test [4] it was -17.4%; in test [5] it was -15.2%; in test [6], 10.2%.
Regarding `COc1ccccc1NC(=O)CCl`, the growth inhibition in test [1] was 17.8%; in test [2], 24.9%; in test [3], 24.4%; in test [4] it was 18.8%; in test [5], 28.5%; in test [6] it was 36.2%.
For `N=c1c2c(ncn1N)CCN(Cc1ccccc1)C2`, the growth inhibition is -8.55% in test [1]; 7.35% in test [2]; -11.4% in test [3]; -71.8% in test [4]; -6% in test [5]; -32.8% in test [6].
With `CC1(C)OC2(CC1C1(C)C=CC(=O)O1)CC1(O)C(CCC34CC13C(=O)OC4c1ccoc1)O2` (stereo not given), the growth inhibition in test [1] is 17%; in test [2] it was 4.25%; in test [3] it was -10.3%; in test [4], 24.7%; in test [5], 14.9%; in test [6], 16.8%.
Consider `Cc1cc(OC(=O)Nc2cccc(Cl)c2C)ccc1[N+](=O)[O-]`, for which the growth inhibition in test [1] is 1.35%; in test [2], 53.4%; in test [3], 25.6%; in test [4] it was 3.95%; in test [5], 48.9%; in test [6] it was 1.7%.
As to `Cc1cc(NC(=O)NC(=O)c2ccccc2N(C)C)ccc1Oc1ncc(Br)cn1`, the growth inhibition in test [1] is -14.6%; in test [2] it was -13.8%; in test [3] it was -13.3%; in test [4], 12.2%; in test [5], -3.4%; in test [6], -4.45%.
Regarding `CC(C)CC(NC(=O)CNC(=O)CNC(=O)OCc1ccccc1)C(=O)O` (stereo not given), the growth inhibition is -0.1% in test [1]; 7.75% in test [2]; -2.1% in test [3]; -21.8% in test [4]; -0.9% in test [5]; 10.8% in test [6].
As to `CC1=C(CO)C(=O)O[C@@H]([C@@H](C)[C@H]2CC[C@H]3[C@@H]4C[C@H]5O[C@]56[C@@H](O)C=CC(=O)[C@]6(C)[C@H]4CC[C@]23C)C1`, the growth inhibition in test [1] was 86.2% (active); in test [2] it was 89.2% (active); in test [3] it was 86.5% (active); in test [4], 83.3% (active); in test [5] it was 89.7% (active); in test [6] it was 85% (active).
On to `N#CC(C#N)=CN1CCNC1=S`, for which the growth inhibition is 14.3% in test [1]; -1.2% in test [2]; 20.4% in test [3]; 16.6% in test [4]; 17.6% in test [5]; 17.6% in test [6].
Consider `CCCCN=C=C(c1ccccc1)c1ccccc1`, for which the growth inhibition in test [1] was 22%; in test [2], 12.5%; in test [3] it was -0.85%; in test [4], -35.8%; in test [5], -7.75%; in test [6], -15.1%.
With `COC(=O)c1ccc(/C2=c3\cc/c([n-]3)=C(\c3ccc(C(=O)OC)cc3)c3ccc([n-]3)/C(c3ccc(C(=O)OC)cc3)=c3/cc/c([n-]3)=C(\c3ccc(C(=O)OC)cc3)c3ccc2[n-]3)cc1.[Mn]`, the growth inhibition was 14.8% in test [1]; 23.1% in test [2]; 12.5% in test [3]; -3.65% in test [4]; -4.55% in test [5]; 53.7% in test [6].
`S=c1nc[nH]c2nc[nH]c12`: the growth inhibition in test [1] is -18%; in test [2] it was 0.25%; in test [3], -6.75%; in test [4] it was -66.5%; in test [5] it was 10.8%; in test [6] it was 20.1%.
For `CC(O)C(NC(=O)C(Cc1ccc(O)cc1)NC(=O)OCc1ccccc1)C(=O)O` (stereo not drawn) (Cbz-Tyr-Thr-OH; configuration not given here), the growth inhibition in test [1] is -9.65%; in test [2], -4.25%; in test [3], -2.05%; in test [4], -35.8%; in test [5] it was -4.85%; in test [6], -0.7%.
In the case of `Nc1nnc(-c2ccccc2O)o1`, the growth inhibition in test [1] was 36.3%; in test [2] it was 4.25%; in test [3], 23.7%; in test [4] it was 33.1%; in test [5], 21.4%; in test [6] it was 32.2%.
As for `CC(=O)/C=c1\[nH]/c(=C\C=C\c2ccccc2)c(=O)n1/C=C1\C(=O)Oc2ccccc2C1=O`, the growth inhibition in test [1] was -39.4%; in test [2] it was 7.1%; in test [3], 4.6%; in test [4] it was 24.6%; in test [5], -18.1%; in test [6], -46%.
Take `CC1CCCN(C(=O)Nc2ccccc2)C1` (stereo not given): the growth inhibition in test [1] was 14.4%; in test [2], -0.8%; in test [3] it was -10.2%; in test [4], 10.4%; in test [5], 4.65%; in test [6], 1.15%.
As to `O=C(Nc1ccccc1F)OCCCl`, the growth inhibition is 11.8% in test [1]; -23.6% in test [2]; 6.55% in test [3]; 1.45% in test [4]; 3.55% in test [5]; 4.4% in test [6].
